Screening data (PubChem BioAssay)
LASV entry inh = qHTS for Inhibitors of binding or entry into cells for Lassa Virus; Lassa virus pseudotyped entry inhibition, cell-based qHTS; Potency, µM (doses to about 49.2 µM), without a hit: top-dose activity change, negative = inhibition, hits mostly inhibitors; hit rate 4.1% among 18,000
MARV entry inh = qHTS for Inhibitors of binding or entry into cells for Marburg Virus; Marburg virus pseudotype entry/binding inhibition, cell-based; Potency, µM (highest dose often 49.2 µM), inactives show top-dose activity change, negative = inhibition, hits mostly inhibitors; hit rate 6.5% among 18,000
* = called active by the depositor; [ ] = dose if it differs, or a comment. Compounds with a hit are over-represented: about 8% of the library has one in this group of screens. The call rests on the fitted dose curve; tested in HEK293 cells. On the % scale 0 is the no-effect control and ±100 the full control effect; potency means the concentration at half of the fitted maximal effect.

Results for CC(=O)C1CC[C@H]2C3CC[C@@H]4CC(O)CC[C@@]4(C)C3CC[C@]12C (some centres undefined) ?
LASV entry inh: -11%; MARV entry inh: inconclusive

How did CCCCCCCC#Cc1ccccc1C=NS(=O)c1ccc(C)cc1 (centres undefined) do in these assays?
LASV entry inh: 8%[8.59 µM]; MARV entry inh: 4%[8.59 µM]

How did COCOc1cc(OC)ccc1C(=O)C=Cc1ccc([N+](=O)[O-])cc1 do in these assays?
MARV entry inh: -19%[8.59 µM]

How did CC(C)N(CCC(=O)c1ccc2ccccc2c1)Cc1ccccc1 do in these assays?
LASV entry inh: 32µM*; MARV entry inh: inconclusive

Results for FC(F)(F)c1cccc(Nc2nccc(-c3cnn4nc(-c5ccccc5)ccc34)n2)c1 ?
MARV entry inh: 20µM*

Results for C=CCN=C1N[C@H](c2ccc(Br)cc2)C(C(=O)OC)=C(C)N1Cc1ccccc1 ?
LASV entry inh: -5%[8.59 µM]; MARV entry inh: 1%[8.59 µM]

What do the screens show for `CCOC(=O)CN1C(=O)[C@@]2(CC(C)=C[C@@H](COCc3ccccc3)O2)c2ccccc21`?
MARV entry inh: 7%[8.59 µM]

What do the screens show for `CN[C@@H]1CCc2[nH]c3ccc(C(N)=O)cc3c2C1`?
LASV entry inh: -12%; MARV entry inh: 8%

What do the screens show for `CCOC(=O)C(CCc1ccccc1)NC(C)C(=O)N1CCCC1C(=O)O` (centres undefined)?
LASV entry inh: 4%; MARV entry inh: 6%

What do the screens show for `CC(=O)O[C@@H]1C[C@@]2(C)C(c3ccoc3)C[C@H]3O[C@]32[C@]2(C)C(=O)C(O)=C3C(C)(C)C(=O)C=C[C@]3(C)C12` (some centres undefined)?
LASV entry inh: 8.9µM*; MARV entry inh: 8.9µM*

What do the screens show for `Clc1ccccc1C(c1ccccc1)(c1ccccc1)n1ccnc1`?
LASV entry inh: 13µM*; MARV entry inh: 11µM*

Results for CCCCCc1cc(O)c2c(c1)OC(C)(C)[C@@H]1CCC(C)=C[C@@H]21 ?
LASV entry inh: 35µM*; MARV entry inh: -23%

How did O=S(=O)(c1cccc2c(I)cccc12)N1CCCNCC1 do in these assays?
LASV entry inh: inconclusive; MARV entry inh: 11µM*

What do the screens show for `CC#CCN1C(=O)NC(c2ccccc2)C(C(=O)OCC)=C1c1ccccc1` (centres undefined)?
LASV entry inh: -16%[8.59 µM]; MARV entry inh: 7%[8.59 µM]

What do the screens show for `Cc1cc2c(c(-c3cnccn3)c1)OC(CNC(=O)c1cc(Cl)ccc1F)C2` (centres undefined)?
LASV entry inh: -2%; MARV entry inh: 25µM*

How did Cc1cc(-c2ccc(N=Nc3ccc4c(S(=O)(=O)O)cc(S(=O)(=O)O)c(N)c4c3O)c(C)c2)ccc1N=Nc1ccc2c(S(=O)(=O)O)cc(S(=O)(=O)O)c(N)c2c1O do in these assays?
LASV entry inh: inconclusive; MARV entry inh: -21%

Results for Oc1cccc[c]1[Hg][Cl] ?
LASV entry inh: 1µM*; MARV entry inh: inconclusive

What do the screens show for `C=CC1CC(C=C)OP(=O)(OC[C@H](C)[C@@H](O[Si](C)(C)C(C)(C)C)[C@@H](C)C=C)O1` (some centres undefined)?
LASV entry inh: 17%; MARV entry inh: 49%

Results for O=S1(=O)c2cccc(Cl)c2OC[C@H](c2ccccc2)N1Cc1cccc(Cl)c1 ?
LASV entry inh: -17%; MARV entry inh: inconclusive

How did Cc1cc(C)c2c(c1)CO[C@H]([C@H](O)CO)[C@H]2C=Cc1ccccc1 do in these assays?
LASV entry inh: -15%[8.59 µM]; MARV entry inh: inconclusive

Results for Nc1nonc1-c1nc2cnccc2n1C1CCCCC1 ?
LASV entry inh: 42%; MARV entry inh: inconclusive
